The panel holds about 79,000 compounds, 15% with a hit somewhere; the sample as a whole holds those more often. Calls of active or inactive are those of the source. Cut-off read from the data, not from the text of the source: active = growth inhibition above about 70%; inactive = the rest.
What was measured:
[1] = NCI Yeast Anticancer Drug Screen. Data for the rad52 strain (AID 147);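 note: 0% = growth of vehicle-treated control cultures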; conditions: S. cerevisiae rad52 mutant growth inhibition, active compounds read high
Method in brief: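 Yeast strain carrying a DNA damage repair alteration was exposed to test compounds. Growth inhibition was measured relative to vehicle-treated controls.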

[2] = NCI Yeast Anticancer Drug Screen. Data for the wt1 strain (AID 149);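 note: 0% = growth of vehicle-treated wt1 cultures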; conditions: S. cerevisiae wt1 strain (SPY 50644) growth inhibition, active compounds read high
Method in brief: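 Yeast wt1 strain exposed to compounds; growth inhibition measured relative to vehicle-treated controls.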

[3] = NCI Yeast Anticancer Drug Screen. Data for the rad50EPP+ strain (AID 151);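 note: 0% = growth of vehicle-treated control cultures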; conditions: S. cerevisiae rad50 mutant strain, active compounds read high
Method in brief: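 Yeast strain carrying rad50 alteration (rad50EPP+) exposed to compounds; growth inhibition measured relative to vehicle-treated controls.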

[4] = NCI Yeast Anticancer Drug Screen. Data for the mgt1 strain (AID 153); conditions: S. cerevisiae mgt1 mutant growth inhibition, active compounds read high
Method in brief: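 Yeast mgt1 strain (DNA repair/cell-cycle alteration panel) exposed to compounds; growth inhibition measured relative to vehicle-treated controls.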

[5] = NCI Yeast Anticancer Drug Screen. Data for the rad50 strain (AID 155);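 note: 0% = growth of vehicle-only cultures of the same strain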; conditions: S. cerevisiae rad50 strain growth inhibition, active compounds read high
Method in brief: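 Yeast carrying a defined DNA repair defect were exposed to test compounds, and growth was compared with vehicle-treated controls to give percent inhibition.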

[6] = NCI Yeast Anticancer Drug Screen. Data for the mec2-1 strain (AID 157); conditions: S. cerevisiae mec2-1 strain, active compounds read high
Method in brief: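 mec2-1 yeast strain, carrying an alteration in DNA damage repair or cell cycle control, was exposed to compounds; growth inhibition was measured relative to vehicle-treated controls.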

[7] = NCI Yeast Anticancer Drug Screen. Data for the rad14 strain (AID 159);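 note: 0% = growth of vehicle-treated control cultures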; conditions: S. cerevisiae rad14 strain growth inhibition, active compounds read high
Method in brief: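 Yeast cells carrying a defined DNA-repair defect were exposed to compounds, and growth inhibition was calculated relative to vehicle-treated control cultures.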

[8] = NCI Yeast Anticancer Drug Screen. Data for the sgs1 mgt1 strain (AID 161);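 note: 0% = growth of cultures given vehicle only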; conditions: S. cerevisiae sgs1 mgt1 strain, active compounds read high
Method in brief: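 Yeast cells carrying a defined DNA-repair defect were exposed to test compounds. Growth inhibition was measured relative to vehicle-treated controls.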

[9] = NCI Yeast Anticancer Drug Screen. Data for the CLN2oe strain (AID 163);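 note: 0% = growth of vehicle-only control cultures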; conditions: S. cerevisiae CLN2oe strain, active compounds read high
Method in brief: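 Yeast cells carrying a defined cell-cycle control alteration were exposed to test compounds. Growth inhibition was scored against vehicle-treated control cultures.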

[10] = NCI Yeast Anticancer Drug Screen. Data for the cln2 rad14 strain (AID 165);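 note: 0% = growth equal to vehicle treated cultures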; conditions: S. cerevisiae cln2 rad14 strain, active compounds read high
Method in brief: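 Yeast carrying cln2 and rad14 alterations (cell cycle control and DNA damage repair) were exposed to compounds. Growth inhibition was measured against vehicle-treated controls.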

[11] = NCI Yeast Anticancer Drug Screen. Data for the bub3 strain (AID 167); conditions: S. cerevisiae bub3 mutant strain, active compounds read high
Method in brief: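 Compounds were applied to a genetically altered yeast strain carrying a cell-cycle control defect. Growth inhibition was scored against vehicle-treated controls.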

[12] = NCI Yeast Anticancer Drug Screen. Data for the wt2 strain (AID 169);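 note: 0% = growth of vehicle-treated yeast cultures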; conditions: S. cerevisiae wt2 strain growth inhibition, active compounds read high
Method in brief: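 Yeast cells were exposed to test compounds, and growth inhibition was measured relative to vehicle-treated controls.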

[13] = NCI Yeast Anticancer Drug Screen. Data for the mlh1 strain (AID 171);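 note: 0% = growth of vehicle-treated control cultures of the same strain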; conditions: S. cerevisiae mlh1 strain growth inhibition, active compounds read high
Method in brief: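 Yeast carrying a defined genetic alteration in DNA damage repair or cell cycle control were exposed to test compounds. Growth inhibition was measured relative to vehicle-treated controls.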

[14] = NCI Yeast Anticancer Drug Screen. Data for the sgs1 strain (AID 173);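 note: 0% = growth of vehicle-only control cultures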; conditions: S. cerevisiae sgs1 mutant, active compounds read high
Method in brief: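 Yeast mutant strains carrying defined defects in DNA damage repair or cell cycle control were exposed to test compounds. Growth inhibition was scored against vehicle-treated controls.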

[15] = NCI Yeast Anticancer Drug Screen. Data for the mlh1 rad18 strain (AID 175); conditions: S. cerevisiae mlh1 rad18 strain growth inhibition, active compounds read high
Method in brief: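 Growth inhibition of the yeast strain was measured after compound exposure and expressed relative to vehicle-treated controls. The strain carries defined defects in DNA damage repair.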

[16] = NCI Yeast Anticancer Drug Screen. Data for the rad18 strain (AID 177); conditions: S. cerevisiae rad18 mutant growth inhibition, active compounds read high
Method in brief: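 Yeast carrying a defined DNA damage repair alteration were exposed to compounds. Growth inhibition was expressed relative to vehicle-treated controls.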

[17] = at 5.0 µM (retest, dose inferred, filed as 0.5)
[18] = at 50.0 µM (retest, dose inferred, filed as 5.0)

Measured: growth inhibition

CCO/C=C1\SC(=S)N(c2ccc(OCC)cc2)C1=O
inactive: [1]; at 1.2 µM 3% | [1]; at 3.7 µM -1% | [1]; at 11.0 µM 0% | [1]; at 33.0 µM 25% | [2]; at 1.2 µM -36% | [2]; at 3.7 µM -51% | [2]; at 11.0 µM -50% | [2]; at 33.0 µM -34% | [2]; at 100.0 µM -33% | [3]; at 1.2 µM -38% | [3]; at 3.7 µM -21% | [3]; at 11.0 µM -6% | [3]; at 33.0 µM 42% | [4]; at 1.2 µM -13% | [4]; at 3.7 µM -6% | [4]; at 11.0 µM -20% | [4]; at 33.0 µM 0% | [4]; at 100.0 µM 45% | [5]; at 1.2 µM -17% | [5]; at 3.7 µM -7% | [5]; [17] 41% | [5]; at 11.0 µM -3% | [5]; at 33.0 µM 36% | [5]; at 50.0 µM 29.7% | [6]; at 1.2 µM -43% | [6]; at 3.7 µM -35% | [6]; [17] 47% | [6]; at 11.0 µM -27% | [6]; at 33.0 µM -41% | [6]; at 50.0 µM 28.2% | [6]; at 100.0 µM 26% | [7]; at 1.2 µM -42% | [7]; at 3.7 µM -41% | [7]; at 11.0 µM -40% | [7]; at 33.0 µM -2% | [7]; at 100.0 µM 8% | [8]; [17] -7% | [8]; [18] 44% | [8]; at 50.0 µM 33.5% | [9]; at 1.2 µM -8% | [9]; at 3.7 µM -1% | [9]; at 11.0 µM 4% | [9]; at 33.0 µM 21% | [9]; at 100.0 µM 57% | [10]; [17] 26% | [10]; [18] 60% | [10]; at 50.0 µM 21.1% | [11]; at 1.2 µM -7% | [11]; at 3.7 µM -4% | [11]; [17] 9% | [11]; at 11.0 µM -9% | [11]; at 33.0 µM 32% | [11]; at 100.0 µM 58% | [12]; at 1.2 µM -28% | [12]; at 3.7 µM -38% | [12]; at 11.0 µM -59% | [12]; at 33.0 µM -38% | [12]; at 100.0 µM 27% | [13]; at 1.2 µM -8% | [13]; at 3.7 µM -12% | [13]; at 11.0 µM -18% | [13]; at 33.0 µM -14% | [13]; at 100.0 µM -10% | [14]; at 1.2 µM -35% | [14]; at 3.7 µM -39% | [14]; at 11.0 µM -34% | [14]; at 33.0 µM -33% | [14]; at 100.0 µM 32% | [15]; [17] 29% | [15]; at 50.0 µM 57.5% | [16]; at 1.2 µM -37% | [16]; at 3.7 µM -31% | [16]; at 11.0 µM -32% | [16]; at 33.0 µM -21% | [16]; at 100.0 µM 18%
active: [1]; at 100.0 µM 70% | [3]; at 100.0 µM 76% | [5]; [18] 79% | [5]; at 100.0 µM 72% | [6]; [18] 86% | [11]; [18] 73% | [11]; at 50.0 µM 72.2% | [15]; [18] 76%
